Source: PubChem BioAssay (several laboratories)
An excerpt weighted towards active compounds, which were near 1.6% of everything screened.
eIF4H FP inh: human eIF4H binding inhibitors, primary screen, translation initiation inhibitor project, biochemical, uHTS, fluorescence polarization. Eukaryotic translation initiation factor 4H (Homo sapiens), Q15056. eIF4H fluorescence polarization binding assay. inhibition, % at 35 µM. actives 0.94% (n = 290,000). AID 2012, 2009;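 also: calls also rest on retests at 20 µM and on dose response follow-up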
PERK inh: block of dimerizer-induced PERK translation repression, primary screen, PERK inhibitor project, CHO PERK-DD cells, SEAP luminescence, HTS; actives 0.17% (n = 220,000); CHO PERK-DD fusion, SEAP luminescence translation reporter; inhibition, % at 5.6 µM; Eukaryotic translation initiation factor 2-alpha kinase 3 (Homo sapiens), Q9NZJ5;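 active = inhibition above the mean inhibition of all tested compounds plus 3 SD, set separately per screening campaign, cut at about 2.9% in these data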;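 also: PERK kinase domain activated by AP20187 dimerizer at 100 nM; 0% = DMSO with dimerizer and 100% = rapamycin at 8.4 µM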
PABP FP inh: PABP poly(A) RNA binding inhibitors, primary screen, biochemical, fluorescence polarization, uHTS. actives 1% (n = 290,000). AID 2014, 2009. Polyadenylate-binding protein 1 (Homo sapiens), P11940. inhibition, % at 35 µM;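 also: calls also rest on retests at 20 µM and on dose response follow-up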
eIF4E-4G inh: eIF4E–eIF4G protein interaction inhibitors, primary screen, biochemical, uHTS, TR-FRET, eIF4GI fragment; AID 782, 2007; actives 0.37% (n = 220,000); TR-FRET eIF4E-eIF4GI(517-606) binding, 2 h; inhibition, % at 21.7 µM;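 active = inhibition above about 30%, limit read from the data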;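 also: 0% = full FRET control wells and 100% = background wells lacking eIF4GI fragment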
Target sequence (P63073 whole entry, looked up, the tested form may be a part): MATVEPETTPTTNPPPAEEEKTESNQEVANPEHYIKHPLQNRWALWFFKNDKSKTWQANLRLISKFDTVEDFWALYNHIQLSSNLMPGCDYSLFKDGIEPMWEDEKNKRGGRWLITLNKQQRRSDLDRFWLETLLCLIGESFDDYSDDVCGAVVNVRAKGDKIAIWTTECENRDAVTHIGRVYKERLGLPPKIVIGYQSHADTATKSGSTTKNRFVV
Target sequence (Q04637 whole entry, looked up, the tested form may be a part): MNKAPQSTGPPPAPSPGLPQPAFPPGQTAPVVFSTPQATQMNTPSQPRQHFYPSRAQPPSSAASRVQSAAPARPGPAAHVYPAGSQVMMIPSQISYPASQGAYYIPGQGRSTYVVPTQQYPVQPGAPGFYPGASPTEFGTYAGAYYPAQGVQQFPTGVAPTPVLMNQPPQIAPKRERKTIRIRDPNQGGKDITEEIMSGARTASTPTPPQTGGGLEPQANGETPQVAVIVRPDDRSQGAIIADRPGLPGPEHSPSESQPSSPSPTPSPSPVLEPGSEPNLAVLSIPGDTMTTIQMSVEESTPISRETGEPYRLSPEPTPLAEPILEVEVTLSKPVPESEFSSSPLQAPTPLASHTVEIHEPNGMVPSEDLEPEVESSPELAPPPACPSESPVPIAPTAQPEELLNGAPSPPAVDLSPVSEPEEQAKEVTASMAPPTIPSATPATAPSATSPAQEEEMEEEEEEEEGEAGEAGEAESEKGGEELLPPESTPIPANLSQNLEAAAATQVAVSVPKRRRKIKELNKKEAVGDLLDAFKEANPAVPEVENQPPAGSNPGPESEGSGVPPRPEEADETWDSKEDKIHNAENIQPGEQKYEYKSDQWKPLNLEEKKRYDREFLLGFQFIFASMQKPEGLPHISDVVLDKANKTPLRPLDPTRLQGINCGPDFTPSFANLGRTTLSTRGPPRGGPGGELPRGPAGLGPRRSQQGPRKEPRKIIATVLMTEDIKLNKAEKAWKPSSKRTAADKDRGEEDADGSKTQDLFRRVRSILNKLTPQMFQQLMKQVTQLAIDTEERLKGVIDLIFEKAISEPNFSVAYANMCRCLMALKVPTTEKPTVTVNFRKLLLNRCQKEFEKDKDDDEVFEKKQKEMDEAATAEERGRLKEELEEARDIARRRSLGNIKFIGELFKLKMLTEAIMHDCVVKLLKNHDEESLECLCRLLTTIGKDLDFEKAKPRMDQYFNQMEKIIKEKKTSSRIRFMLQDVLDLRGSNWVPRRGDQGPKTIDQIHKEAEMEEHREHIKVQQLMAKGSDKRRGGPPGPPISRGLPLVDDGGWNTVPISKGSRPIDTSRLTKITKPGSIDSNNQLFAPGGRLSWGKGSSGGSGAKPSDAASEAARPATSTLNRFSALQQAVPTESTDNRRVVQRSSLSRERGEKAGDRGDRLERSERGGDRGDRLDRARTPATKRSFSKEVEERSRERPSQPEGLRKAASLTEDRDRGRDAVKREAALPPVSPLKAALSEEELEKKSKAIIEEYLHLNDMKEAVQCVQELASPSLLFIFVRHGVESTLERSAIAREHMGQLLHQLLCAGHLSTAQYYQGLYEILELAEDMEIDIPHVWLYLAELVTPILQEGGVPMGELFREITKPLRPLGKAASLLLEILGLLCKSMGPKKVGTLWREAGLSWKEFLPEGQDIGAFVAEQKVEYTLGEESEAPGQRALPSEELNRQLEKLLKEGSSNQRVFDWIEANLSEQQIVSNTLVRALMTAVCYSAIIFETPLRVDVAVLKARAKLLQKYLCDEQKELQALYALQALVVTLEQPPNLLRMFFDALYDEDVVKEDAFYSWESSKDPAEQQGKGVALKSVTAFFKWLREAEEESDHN
PABP1 MLLE inh: inhibitors of PABP1 MLLE–PAM2 peptide binding, primary screen, biochemical, fluorescence polarization, FITC-PAM2, GST-MLLE; Polyadenylate-binding protein 1 (Homo sapiens), P11940; AID 588489, 2011; actives 0.36% (n = 360,000); inhibition, % at 20 µM; in the data active = inhibition above about 35%, passing the limit was not always enough;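 also: plate controls were DMSO wells with GST-MLLE for no effect and wells lacking GST-MLLE protein for full effect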
An asterisk follows results filed as active. Unless noted, no rule for the calls is given here.

What do the screens show for `S=c1[nH]nc(C2COc3ccccc3O2)o1` (stereo not drawn)?
eIF4H FP inh: -8.5; PERK inh: 3.0*; PABP FP inh: 21.5; eIF4E-4G inh: -0.2; PABP1 MLLE inh: -83.9

How did CO/N=C/C(C#N)c1ncc(C(F)(F)F)cc1Cl (stereo not drawn) do in these assays?
eIF4H FP inh: 1.0; PERK inh: 0.6; PABP FP inh: -1.0; eIF4E-4G inh: 83.3*; PABP1 MLLE inh: 1.5

How did Cc1ccc(COC(=O)Cc2coc3cc(O)ccc23)cc1 do in these assays?
eIF4H FP inh: 1.4; PABP FP inh: 18.7; PABP1 MLLE inh: -0.8

Results for Cc1ccc(NC(=O)N2CCCC2C(=O)Nc2nnc(C(C)C)s2)cc1 (stereo not drawn) ?
eIF4H FP inh: -0.3; PABP FP inh: -7.5; PABP1 MLLE inh: -1.9

What do the screens show for `COc1ccc(NC(=O)C[C@H]2C(=O)N(CCc3ccccc3)C[C@@H]2c2ccc(OC)cc2)cc1`?
PABP1 MLLE inh: 0.3

Results for O=C(/C=C/c1cccc([N+](=O)[O-])c1)Nc1ccc(NC(=O)c2cccs2)cc1 ?
eIF4H FP inh: 23.5; PERK inh: 1.7; PABP FP inh: 50.3*; eIF4E-4G inh: 10.9; PABP1 MLLE inh: 6.9

How did CCN1C[C@@H]2[C@@H]3C(=O)N(C)C(=O)[C@@H]3[C@](Cc3ccccc3)(C(=O)OC)N2C1=NC1CCCCC1 do in these assays?
PABP1 MLLE inh: -5.1

How did COc1ccc(OCCCC(=O)OCC(=O)Nc2ncc(Cl)cc2Cl)cc1 do in these assays?
PABP1 MLLE inh: 45.4*

What do the screens show for `N#C/C(=C\c1ccc(OCc2ccc(Br)cc2)cc1)C(=O)Nc1cccc(C(=O)O)c1`?
eIF4H FP inh: 4.5; PABP FP inh: -0.4; PABP1 MLLE inh: 8.6

What do the screens show for `Cc1noc(C)c1COc1ccc(C(=O)NCc2cccs2)cc1`?
PABP1 MLLE inh: -7.6

What do the screens show for `O=C(CNCc1ccncc1)Nc1cc(S(=O)(=O)N2CCCCC2)ccc1Cl`?
eIF4H FP inh: 104.2*; PERK inh: -0.4; PABP FP inh: 8.1; eIF4E-4G inh: -1.1; PABP1 MLLE inh: -40.4

What do the screens show for `CCn1c(SCC(=O)N/N=C/c2c[nH]c3ccccc23)nnc1-c1ccc(Cl)cc1`?
eIF4H FP inh: active; PERK inh: 0.7; PABP FP inh: 90.7; eIF4E-4G inh: 3.6; PABP1 MLLE inh: -8.0

What do the screens show for `NC(=O)C1CCN(C(=O)COc2ccc3ccccc3c2)CC1`?
eIF4H FP inh: -7.7; PERK inh: 0.1; PABP FP inh: -0.4; eIF4E-4G inh: -4.7; PABP1 MLLE inh: -14.0

How did O=C1C(Cl)=C(N2CCCCCC2)C(=O)N1c1ccc(Cl)cc1 do in these assays?
eIF4H FP inh: 0.6; PABP FP inh: -10.5; PABP1 MLLE inh: -8.1

How did CCOC(=O)C1(Cc2ccccc2)CCCCCC1=O (stereo not drawn) do in these assays?
PABP1 MLLE inh: 1.6

What do the screens show for `O=C(N/N=C/c1ccc([N+](=O)[O-])o1)c1cc2ccccc2o1`?
eIF4H FP inh: 69.5*; PERK inh: 1.2; PABP FP inh: 37.2*; eIF4E-4G inh: 1.2; PABP1 MLLE inh: -11.2

How did CC(C)CS(=O)(=O)C1=NN2C(=N)/C(=C\c3ccc(OC(=O)c4ccco4)cc3)C(=O)N=C2S1 do in these assays?
eIF4H FP inh: 66.5*; PABP FP inh: 60.7*; PABP1 MLLE inh: -20.1

How did COc1cc(/C=C/C(=O)Nc2cc(S(=O)(=O)N3CCOCC3)ccc2N2CCCC2)cc(OC)c1OC do in these assays?
eIF4H FP inh: -6.6; PERK inh: 0.6; PABP FP inh: -4.9; eIF4E-4G inh: 2.6; PABP1 MLLE inh: 39.8*

How did CCOC(=O)c1cc(CC)sc1/N=C/C1=C(O)CCCC1=O do in these assays?
eIF4H FP inh: 71.9; PERK inh: 2.0; PABP FP inh: active; eIF4E-4G inh: 17.2; PABP1 MLLE inh: 13.6

What do the screens show for `N#Cc1c(SCC(=O)Nc2nc3ccc(Br)cc3s2)sc2c(O)cc(=O)[nH]c12`?
eIF4H FP inh: 73.1*; PABP FP inh: 47.9*; PABP1 MLLE inh: -35.2

How did Nc1ccc(Nc2ccccc2)c(S(=O)(=O)O)c1 do in these assays?
eIF4H FP inh: 95.2*; PERK inh: 1.9; PABP FP inh: 69.0*; eIF4E-4G inh: 24.9; PABP1 MLLE inh: -5.8

What do the screens show for `O=C(CNCc1ccccn1)Nc1cc(S(=O)(=O)N2CCCCC2)ccc1Cl`?
eIF4H FP inh: 3.4; PERK inh: -0.3; PABP FP inh: 20.4; eIF4E-4G inh: -1.2; PABP1 MLLE inh: 3.0

Results for Cc1nc(SCC(=O)NCc2ccco2)c2c(C)c(C)sc2n1 ?
eIF4H FP inh: -1.7; PERK inh: 0.3; PABP FP inh: -3.9; eIF4E-4G inh: -16.4; PABP1 MLLE inh: 2.0

Results for O=C(CCc1ccc(O)c(O)c1)N/N=C/c1cc2c(cc1[N+](=O)[O-])OCO2 ?
eIF4H FP inh: 94.0*; PABP FP inh: 60.7*; PABP1 MLLE inh: 15.4

How did CCOc1ccc(N2CC(C(=O)Nc3cccc(S(=O)(=O)N4CCCC4)c3)CC2=O)cc1 (stereo not drawn) do in these assays?
PABP1 MLLE inh: 2.4

How did S=C(c1ccc(-c2ccccc2Cl)o1)N1CCOCC1 do in these assays?
eIF4H FP inh: 11.9; PERK inh: 0.2; PABP FP inh: 17.1; eIF4E-4G inh: 3.9; PABP1 MLLE inh: 40.5*

Results for CC(C)(C)c1ccc(CC(=O)N2CCC2(C)C(=O)N2CCCCC2)cc1 (stereo not drawn) ?
PABP1 MLLE inh: -1.2

What do the screens show for `CN1N=C(N)c2cn(C3OC(COP(=O)(O)O)C(O)C3O)c3ncnc1c23` (stereo not drawn)?
PABP1 MLLE inh: 50.9*

Results for CCC(=O)Nc1sc2c(c1C(N)=O)CCC2 ?
eIF4H FP inh: -5.8; PERK inh: 1.0; PABP FP inh: 1.6; eIF4E-4G inh: -15.5; PABP1 MLLE inh: 3.5

What do the screens show for `Cc1ccccc1C(=O)N=c1c(C#N)cc2c(=O)n3cccc(C)c3nc2n1Cc1ccco1`?
eIF4H FP inh: 41.6; PERK inh: -0.1; PABP FP inh: 52.9; eIF4E-4G inh: -2.8

How did CCOc1ccccc1N=C1SCC(C)N1C(=O)C1CCN(c2ncnc3sc(C)c(C)c23)CC1 (stereo not drawn) do in these assays?
PABP1 MLLE inh: -11.3

Results for COC(=O)c1ccc2nc(C3CCCCC3)c(Cc3ccc(C)cc3)n2c1 ?
PABP1 MLLE inh: 8.0

Results for Cn1cc(-c2csc(C(C)(O)c3cccnc3)n2)cn1 (stereo not drawn) ?
PABP1 MLLE inh: 12.0

What do the screens show for `CS(=O)(=O)C1=NN2C(=N)/C(=C\c3ccc(OC(=O)c4ccco4)cc3)C(=O)N=C2S1`?
eIF4H FP inh: -10.0; PABP FP inh: 9.1; PABP1 MLLE inh: -13.6
